BoNT-F LC inh = inhibitors of Botulinum neurotoxin F light chain protease; Multiplex microsphere protease cleavage assay, flow cytometry; inhibition, % at 10 µM; actives 0.22% (n = 360,000); in the data active = inhibition above about 35%, passing the limit was not always enough; inconclusive = no clear call, values can overlap the other calls; also: plate controls were buffer without enzyme for full effect and enzyme alone for no effect
CCHF vOTU inh = blocks the CCHF virus ovarian tumor domain protease | inhibition, % at 11.5 µM | CCHFV vOTU protease, Pep-AMC fluorescence | actives 0.55% (n = 370,000); in the data active = inhibition above about 30%; also: 0% = vehicle wells with enzyme and 100% = no enzyme wells
BoNT-A LC inh2 = BoNT A light chain protease inhibition; multiplex microsphere protease substrate cleavage, flow cytometry; inhibition, % at 10 µM; actives 0.17% (n = 360,000); AID 588499; also: plate controls were buffer without enzyme for full effect and enzyme alone for no effect
3CLpro inhibitor = SARS-CoV 3CLpro protease inhibition; recombinant SARS-CoV 3CLpro, quenched FRET peptide cleavage; actives 0.14% (n = 290,000); AID 1706; inhibition, % at 6 µM; in the data active = inhibition above about 12%
Anthrax LF inh2 = inhibitors of Bacillus anthracis lethal factor protease | multiplex microsphere protease cleavage assay, LF | inhibition, % at 10 µM | actives 0.12% (n = 360,000); also: plate controls were buffer without enzyme for full effect and enzyme alone for no effect
Target sequence (P15917 whole entry, looked up): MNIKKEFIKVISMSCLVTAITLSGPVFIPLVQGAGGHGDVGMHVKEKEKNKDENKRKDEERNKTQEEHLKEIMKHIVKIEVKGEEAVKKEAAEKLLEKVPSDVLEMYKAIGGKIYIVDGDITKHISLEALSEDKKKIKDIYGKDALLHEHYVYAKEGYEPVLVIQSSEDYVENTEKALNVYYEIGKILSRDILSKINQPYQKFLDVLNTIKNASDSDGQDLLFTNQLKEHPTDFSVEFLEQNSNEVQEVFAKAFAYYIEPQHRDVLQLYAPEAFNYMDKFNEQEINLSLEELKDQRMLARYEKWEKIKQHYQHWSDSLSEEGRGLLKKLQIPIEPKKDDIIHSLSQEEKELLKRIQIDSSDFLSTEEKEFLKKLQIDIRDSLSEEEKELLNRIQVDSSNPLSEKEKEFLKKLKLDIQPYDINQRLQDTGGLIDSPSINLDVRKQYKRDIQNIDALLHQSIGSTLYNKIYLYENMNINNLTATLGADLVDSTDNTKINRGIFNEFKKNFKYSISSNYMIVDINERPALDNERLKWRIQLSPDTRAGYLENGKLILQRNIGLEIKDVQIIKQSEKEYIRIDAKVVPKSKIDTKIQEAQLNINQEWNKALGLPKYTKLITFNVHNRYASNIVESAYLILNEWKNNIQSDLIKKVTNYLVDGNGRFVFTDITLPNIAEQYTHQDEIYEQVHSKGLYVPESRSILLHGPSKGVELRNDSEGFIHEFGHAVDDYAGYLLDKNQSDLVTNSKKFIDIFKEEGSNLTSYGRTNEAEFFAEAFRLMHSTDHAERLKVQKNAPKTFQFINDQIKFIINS
Bead autofluor = flagged as autofluorescent in microsphere protease counterscreen; compound autofluorescence counterscreen, microsphere flow cytometry; stronger effect = higher value; fluorescence intensity (test concentration not listed); actives 3.1% (n = 360,000); AID 624483; in the data active = fluorescence intensity above about 16000; inconclusive = no clear call, values can overlap the other calls
* = called active by the depositor; ? = inconclusive; · = no result shown. Rows were chosen to be rich in hits. Some 3.9% of all compounds tested hit in one or more screens of this group. Rule as the data show it, unless noted: active = inhibition above about 30%; inconclusive = no clear call, values can overlap the other calls; inactive = below that.

SMILES	BoNT-F LC inh	CCHF vOTU inh	BoNT-A LC inh2	3CLpro inhibitor	Anthrax LF inh2	Bead autofluor
FC(F)Sc1nnc(-c2cccs2)n1-c1ccccc1	1	5	1	-5	2	19168*
Clc1ccc(SCc2nc3ccccc3[nH]2)cc1	1	11	?	0	0	21863*
Cc1ccc2c(c1)sc1nc(=O)n(-c3ccc(Cl)cc3)c(=O)n12	3	-4	0	-3	0	19455*
O=Nc1ccccn1	·	-1	·	·	·	·
O=C(CC1SC(=O)N(c2ccccc2)C1=O)Nc1ccccc1 (centres undefined)	-4	11	1	-1	-3	21831*
Cc1ccc(S(=O)(=O)Nc2ccc3c(c2)nc2n3CCN(Cc3ccccc3)C2)cc1	-4	-4	6	1	3	18646*
C=C(C)Cn1c(SCC(=O)N/N=C(\C)c2ccc([N+](=O)[O-])cc2)nnc1-c1ccc(Br)cc1	·	14	·	·	·	·
CCN1Cc2nnn(Cc3ccc(C)cc3)c2-c2ccccc2S1(=O)=O	·	-4	·	·	·	·
O=C(Nc1ccc(F)cc1)OCc1cn(Cc2cc(F)ccc2F)nn1	·	0	·	·	·	·
CC1CCN(c2ccc(C(=O)O)cc2NS(=O)(=O)c2ccccc2)CC1	·	6	·	·	·	·
O=C(NCC(F)(F)F)Nc1ccccn1	0	-7	?	0	-2	19809*
O=C(Cc1ccc(NC(=O)C2CCN(C(=O)C3CCCC3)CC2)cc1)Nc1cccc(C(=O)N2CCCC2)c1	·	2	·	·	·	·
C/C(=N\O)C(=O)OC1CC(C)CCC1C(C)C (centres undefined)	-3	12	-1	2	0	24312*
COc1ccc(-c2nn3c(-c4ccc(F)cc4)nnc3s2)cc1	2	-1	0	1	-2	4063
O=C(c1cccs1)N1CCN(CCc2ccccc2)CC1	-3	-14	-1	-4	1	21277*
C=CCN=C1NC(CCc2ccccc2)C(C(=O)OC)=C(C)N1Cc1ccccc1C(F)(F)F (centres undefined)	·	21	·	·	·	·
CCN(CC)c1ccc(C=NNC(=O)Cc2cc(=O)[nH][nH]2)c(O)c1	·	3	·	·	·	·
CCCCOc1ccc(CN2CCCCC2)cc1	-8	-10	-1	0	-2	12284
O=C(/C=C/c1ccco1)NCC1(c2ccccc2)CCCC1	4	22	0	4	0	2153
COc1ccc(C2N(C(=O)N3CCOCC3)CCN2S(=O)(=O)c2ccc(C)cc2)cc1 (centres undefined)	-1	-6	0	-3	1	22397*
C=CCN1/C(=C(\C#N)C2=NS(=O)(=O)c3ccccc32)N(C)c2ccccc21	2	13	-1	-2	-2	16828*
CCOc1ccccc1N=c1oc2cc(O)ccc2cc1C(=O)NCC1CCCO1 (centres undefined)	-3	-229	-1	3	-5	16487*
CCOC(=O)C1CCCN(CCC(C)c2ccccc2)C1 (centres undefined)	8	-9	6	-5	0	21853*
Nc1nc(SCC(=O)NCc2ccc3c(c2)OCO3)n[nH]1	3	-1	0	0	-4	3509
Cc1ccc(CNC(=O)c2cc(C)nn2-c2ccccc2)cc1	1	5	0	-3	-2	4071
SMILES	BoNT-F LC inh	CCHF vOTU inh	BoNT-A LC inh2	3CLpro inhibitor	Anthrax LF inh2	Bead autofluor
CC(C)C(NC(=O)COc1ccccc1)C(=O)O (centres undefined)	9	-17	6	-2	-6	19854*
Cc1ccc2c(c1)N(CCC(=O)NCCN1CCOCC1)C(=O)CO2	-3	-10	-1	0	0	20041*
Nc1nonc1C(=O)OCC(=O)N1CCOCC1	-5	3	?	3	-7	20876*
COC(=O)[C@]12C[C@H](CC(=O)N3CCSCC3)C(=O)N(Cc3ccc4c(c3)OCO4)C1=C[C@H](C(C)(C)C)O[C@@H]2C	·	7	·	·	·	·
Clc1ccc(-c2nnc3n2N=C(c2ccc(-c4ccccc4)cc2)CS3)cc1	·	5	·	·	·	·
C#CCNC(=O)C[C@H]1C[C@@]2(C(=O)OC)C(=C[C@H](C3CCCC3)O[C@@H]2C)N(CCC2=CCCCC2)C1=O	·	8	·	·	·	·
COc1ccc(C(C)(C)C)cc1NC(=O)COC(=O)c1cc(SC)ccc1Cl	-4	20	0	1	-1	2222
Cc1c(NC(=O)C(C)OC(=O)C(NC(=O)c2ccco2)C(C)C)c(=O)n(-c2ccccc2)n1C (centres undefined)	3	-3	?	-1	-2	22112*
